Source: PubChem BioAssay (SRMLSC)
Compounds with a hit are over-represented: about 6.3% of the library has one in this group of screens.
MK inhibit: blocks S. pneumoniae mevalonate kinase; purified MK, PK/LDH-coupled NADH absorbance 340 nm; inhibition, % at 10 µM; 0.48% of 65,000 active;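 active means ranked among the strongest by inhibition in the single 10 µM screen, a fixed top-ranked set picked for dose follow-up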
PMK inhibit: S. pneumoniae PMK inhibition; purified PMK, PK/LDH-coupled NADH absorbance 340 nm; inhibition, % at 10 µM; 0.49% of 65,000 active; AID 539;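 active means top-ranked compounds by inhibition in the single 10 µM screen, taking a fixed number of the strongest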;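 further: 0% = full reaction with DMSO carrier and 100% = background rate without enzyme reaction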
NADH coupling: blocks coupling enzymes of NAD/NADH assays. coupled PK/LDH NADH assays, four targets. IC50, µM (doses to about 10 µM), inactives show at the top dose inhibition. 0.02% of 65,000 active. AID 774;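 active means single-dose screening hits from any of four coupled enzyme assays that gave an IC50 when retested across doses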;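 further: the DPM-DC format reads NADH fluorescence rather than 340 nm absorbance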
DPM-DC inhibit: S. pneumoniae DPM-DC inhibition. AID 556. purified DPM-DC, PK/LDH coupled NADH fluorescence. 0.49% of 65,000 active. calls only at 10 µM;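 active means the 320 compounds with the highest percent inhibition in the single-dose primary screen, excluding strongly autofluorescent ones, cut at about 32% in these data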;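 further: kinetic rate of NADH fluorescence loss reporting ADP formed by the decarboxylase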
Autofluor 339: intrinsic fluorescence of library compounds, ex339/em460 – biochemical, MLSMR library, data from DPM-DC assay, artefact control, profiling panel; compound autofluorescence, ex339/em460 nm, NADH buffer; active compounds read high; 1 = no-compound wells, NADH background; fluorescence fold increase at 10 µM; 5.5% of 65,000 active; AID 709;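 active means at 10 µM, mean starting fluorescence two-fold or more over control wells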;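 further: signal is the first read of a kinetic run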
Abs 340nm: compound absorbs light at 340 nm; compound absorbance at 340 nm, fold over control; fold change at 10 µM; 65,000 tested, under 10 active;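 active means at 10 µM dose, initial 340 nm absorbance at least 2 fold that of control wells; inactive means change under 2 fold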;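 further: initial absorbance extrapolated from kinetic A340 decline of NADH oxidation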
* hit, by the source's call; i = inactive; x = no result shown; + = active, no number; [ ] = remark or other dose.

SMILES	MK inhibit	PMK inhibit	NADH coupling	DPM-DC inhibit	Autofluor 339	Abs 340nm
Cc1ccc(S(=O)(=O)NCC(c2cccnc2)N(C)C)cc1 (stereo not drawn)	2	0	2%	i	0.99	1
Cc1ccc2[nH]c(=O)c3cc(C(=O)NCCN4CCN(C)CC4)sc3c2c1	7	21	5%	x	2.4*	1
CCc1nnc(NC=C2C(=O)OC(C)(C)OC2=O)s1	4	15	7%	i	1.1	1.1
N/C(CCN1CCOCC1)=N/O	52*	36	36%	i	1.1	1.1
Nc1c(S(=O)(=O)c2cccs2)c2nc3ccccc3nc2n1Cc1cccs1	4	12	8%	x	3.9*	1.1
Cc1ccc2c(c1)N(Cc1ccncc1)C(=O)C(C)O2 (stereo not drawn)	5	11	8%	i	1	1
COc1cc(NC(=O)c2ccc3c(c2)OCO3)c2ncccc2c1	5	7	19%	+	3*	1.1
COCCCn1c(=NC(=O)c2ccc3c(c2)OCO3)c(C#N)cc2c(=O)n3cccc(C)c3nc21	4	8	4%	i	1.3	1.1
COc1ccccc1S(=O)(=O)Cc1ccc(C(=O)NC(C)c2ccc3c(c2)OCCO3)o1 (stereo not drawn)	0	11	4%	i	1.1	1
CCn1nc(NC(=O)c2ccccn2)c2cc3cc(C)ccc3nc21	9	12	14%	i	3*	1.1
CCOC(=O)Cc1c(C)c2ccc(N(CC)CC)cc2oc1=O	9	15	12%	x	4.4*	1
COC(=O)c1cc2c(s1)-c1ccccc1OC2	6	11	9%	x	2.1*	1.1
CCOC(=O)c1[nH]c2ccccc2c1NC(=O)CN1CCCCC1	12	6	9%	i	1.5	1
COc1ccc(C2(C)NC(=O)N(Cc3cc(Cl)cc4c3OCOC4)C2=O)cc1OC (stereo not drawn)	7	31*	13%	i	1.1	0.9
Cc1cccc(C)c1NC(=O)C(c1ccccc1)N1CCC2(CC1)OCCO2 (stereo not drawn)	3	12	5%	i	1	0.99
O=C1C(=O)N(CCCn2ccnc2)C(c2cccnc2)/C1=C(/O)c1ccc(Br)cc1 (stereo not drawn)	5	0	4%	i	1.1	1.1
CC1(C)CC(=O)N(c2ccccc2)C1(C)O (stereo not drawn)	5	1	3%	i	1.1	1
Cc1nn(-c2ccccc2)c2sc(C(=O)N3CCOCC3)cc12	3	7	1%	i	1.1	1
O=c1nc2n(c3sc4c(c13)CCC4)Cc1ccccc1-2	7	11	9%	x	2.2*	1.1
CCCCCCOC(=O)C(C#N)c1nc2ccccc2nc1N1CCN(CC)CC1 (stereo not drawn)	9	17	9%	i	1.3	0.99
CCOC(=O)N1CCN(C(=O)Nc2ccc3nc(C)sc3c2)CC1	0	4	1%	i	1.2	1
Cc1ccc2nc3c(cc(C#N)c(=O)n3CCN3CCOCC3)c(=O)n2c1	7	1	9%	i	3*	1
CCOc1ccc2nc(-c3ccccc3)[nH]c2c1	10	4	7%	x	4*	0.99
OC1CC(c2ccco2)NC2(CCCCC2)C1 (stereo not drawn)	35	5	13%	i	1.1	0.99
N#Cc1cn(-c2ccccc2)nc1-c1cc2ccccc2oc1=O	6	0	3%	x	2.4*	1.1
SMILES	MK inhibit	PMK inhibit	NADH coupling	DPM-DC inhibit	Autofluor 339	Abs 340nm
CC(C)Cc1nc(C(N)=O)c2[nH]c(=O)n(-c3ccc(F)cc3)c2n1	0	8	4%	x	2.2*	1.1
Nc1nc2c(c3c1c(=O)oc1ccccc13)CCCCC2	4	12	8%	x	2.2*	1.1
Cc1nc(COC(=O)c2c(C)nn(-c3ccccc3)c2C)cs1	7	11	6%	i	1.1	1
COc1cc2cc(C(c3nnnn3C3CCCCC3)N(C)C3CCCCC3)c(=O)[nH]c2cc1OC (stereo not drawn)	8	3	4%	i	1.6	1.1
CCCC1C2CN(C(C)C)CC=C2C(C#N)=C(N)C1(C#N)C#N (stereo not drawn)	8	6	13%	i	4*	1
CCn1c(=O)c(C2=NS(=O)(=O)c3ccccc3N2)c(O)c2ccccc21	0	12	11%	i	2.5*	1.1
COC(=O)c1[nH]c2ccccc2c1NC(=O)CN1CCN(C/C=C/c2ccccc2)CC1	11	13	9%	i	1.8	1
Cc1oc2cc(O)cc(C)c2c(=O)c1-c1cnn(-c2ccccc2)c1	0	7	2%	i	1.2	1
O=C(COC(=O)c1ccccc1Nc1ccccc1)NCc1ccco1	0	12	4%	i	1.3	0.99
COC(=O)C1=C(C)NC(C)=C(C(=O)OC)C1c1cc2cc(C)ccc2[nH]c1=O	9	7	4%	i	2.7*	1
O=C(c1ccco1)N1CCN(c2nc3ccccc3n3nnnc23)CC1	0	18	6%	i	1.6	1.1
CCCC(=O)N=C1SC2CS(=O)(=O)CC2N1c1ccc(C(C)=O)cc1 (stereo not drawn)	4	14	6%	i	1.1	1
CCn1c(=O)c2c(nc(SCC(=O)NCC3CCCO3)n2C)n(C)c1=O (stereo not drawn)	16	9	10%	i	1.2	0.98
C=C1CSc2nc(=O)c3c4c(sc3n21)CCC4	0	0	0%	i	1.1	1.1
O=C(NC1CC1)c1cc2c(s1)-c1ccccc1OC2	6	1	4%	x	2.1*	1.1
COc1cc2cc(CN(CCN3CCCC3)C(=O)Nc3ccc(F)cc3)c(=O)[nH]c2cc1OC	x	0	9%	i	3.1*	1.1
CCOc1ccc(-c2nc(C#N)c(N3CCCCCC3)o2)cc1	9	11	4%	x	2.4*	1
COc1ccccc1-n1c(CNC(=O)COc2ccccc2)n[nH]c1=S	5	0	2%	i	1.1	1.1
CS(=O)(=O)N1CCCC(C(=O)NCc2ccccn2)C1 (stereo not drawn)	0	29*	10%	i	1	1
CC1(C)Cc2nc3oc4c(NCc5ccccc5)ncnc4c3cc2CO1	8	5	7%	x	3.8*	1
Cc1cn(C2CC3OCC3O2)c(=O)[nH]c1=O (stereo not drawn)	2	1	1%	i	1	1
N#Cc1nc(-c2ccc(F)cc2)oc1NCCN1CCOCC1	9	3	6%	x	2.1*	1.1
COC(=O)c1[nH]c2cc(OC)ccc2c1NC(=O)CCN1CCCCC1	7	8	4%	i	1.2	1
Cc1nc2oc3c(NCC4CCCO4)ncnc3c2c2c1COC(C)(C)C2 (stereo not drawn)	0	2	12%	+	2.1*	1
